Structures are written as SMILES. Records with an inconclusive call do not appear. Entries that show only a call come without a potency. Activity calls are given as the source filed them. The call rests on the fitted dose curve; in most records, active means well fitted cell-killing curve with a large enough effect in the repeat runs; inconclusive means weak or mixed curves, or effect the other way; inactive means flat fitted curve, though single readings scatter.

This assay in a line: qHTS assay to identify small molecule antagonists of the androgen receptor (AR) signaling pathway using the MDA cell line - cell viability counter screen (AID 743041; further: nearly all actives have a fitted effect of over 45% in size). The conditions noted are these: MDA-kb2 viability, CellTiter-Fluor, 16 h, cells co-treated with R1881 androgen agonist; series mostly up to 70.3 µM. From the text:
National Center for Advancing Translational Sciences [NCATS]
NIH Chemical Genomics Center [NCGC]
U.S. Environmental Protection Agency [EPA]
National Institutes of Environmental Health Sciences [NIEHS]
National Toxicology Program [NTP]
U.S. Food and Drug Administration [FDA]
Androgen receptor (AR), a nuclear hormone receptor, plays a critical role in AR-dependent prostate cancer and other androgen related diseases. Endocrine disrupting chemicals (EDCs) and their interactions with steroid hormone receptors like AR may cause disruption of normal endocrine function as well as interfere with metabolic homeostasis, reproduction, developmental and behavioral functions. To identify the compounds that inhibit AR signaling, MDA-kb2 AR-luc cell line (from ATCC, deposited by Wilson et al.) was used to screen the Tox21 10K compound library. MDA-kb2 AR-luc cell line is human breast carcinoma cell line that was stably transfected with a luciferase reporter gene under control of the MMTV promoter containing response elements for both androgen receptor (AR) and glucocorticoid receptor (GR). The cytotoxicity of the Tox21 compound library against the MDA-kb2 AR-luc cell line was tested in parallel by measuring the cell viability using CellTiter-Fluor assay (Promega, Madison, WI) in the same wells.
Tox21 Assay Protocol Summary:
MDA-kb2 AR-luc cells were dispensed at 3,000 cells/4 uL/well of culture medium into white wall/solid-bottom 1536-well plates using a Multidrop Combi (ThermoFisher Scientific, Waltham, MA) dispenser. After the assay plates were incubated at a 37C and 0% CO2 for 5 hr, 23 nL of compounds dissolved in DMSO, positive controls or DMSO only was transferred to the assay plate by a Pintool station (Kalypsys, San Diego, CA), followed by addition of 1 uL of agonist (R1881) in culture medium using a Bioraptr Flying Reagent Dispenser (FRD) workstation (Beckman Coulter, Indianapolis, IN, USA). The plates were incubated at a 37C and 0% CO2 for 16 h. After 15.5 h incubation, 1uL of CellTiter-Fluor reagent (Promega) was added using a Bioraptr FRD to each plate for measuring cytotoxicity. The fluorescence intensity was quantified on a ViewLux plate reader (PerkinElmer, Shelton, CT) following 30 min incubation at 37C and 0% CO2.
(Quantitative high-throughput screening tests each substance at several concentrations.)
In the case of `C#C[C@]1(OC(C)=O)CC[C@H]2[C@@H]3CCC4=C[C@@H](OC(C)=O)CC[C@@H]4[C@H]3CC[C@@]21C`, the Potency entry is “inactive”. With `CCCCC/C=C\C/C=C\CCCCCCCC(=O)O`, the Potency result was “inactive”.

As to `Clc1ccnc(Cl)n1`, the Potency result was “inactive”. In the case of `OC1CCC(C2CCCCC2)CC1` (stereo not given), the Potency result is “inactive”. Next, `CCCCCC(C)OC(=O)COc1ccc(Cl)c2cccnc12` (stereo not given): “inactive”; `Cc1cc(C(C)(C)C)cc(C)c1CC1=NCCN1`: “inactive”. On to `C=CCn1c(=O)n(CC=C)c(=O)n(CC=C)c1=O`, for which the Potency entry was “inactive”. With `CCN(CCN)c1cccc(C)c1` the entry was “inactive”. With `CC(=O)CC(=O)Nc1ccc(S(=O)(=O)O)cc1` the entry was “inactive”; with `CCCC(=O)OCCc1ccccc1`, “inactive”; with `CC[N+](CC)(CC)CCOC(=O)C(C1CCCC1)C1CCCC1`, “inactive”. Regarding `CCC(=O)OC(=O)CC`, the Potency result was “inactive”.

Consider `CCC(C)(CCC(C)C)C(=O)[O][Sn]([CH3])([CH3])[O]C(=O)C(C)(CC)CCC(C)C` (stereo not given), for which the Potency entry was “inactive”. With `C=CC(C)(CCC=C(C)C)OC=O` (stereo not given) the entry was “inactive”; with `Nc1ccc(Oc2ccc(Cl)cc2)cc1`, “inactive”. On to `O=C(O)c1ccc2cc(C(=O)O)ccc2c1`, for which the Potency result was “inactive”. `Cc1c(F)c(N2CCNC(C)C2)cc2c1c(=O)c(C(=O)O)cn2C1CC1` (stereo not given): the Potency result was “inactive”. Next, `CN(C)C(=O)COC(=O)Cc1ccc(OC(=O)c2ccc(N=C(N)N)cc2)cc1`: “inactive”; `Cc1ccc(-c2ccccc2)cc1`: “inactive”; `COC(C)=O`: “inactive”. Next, `C1CCC(SSC2CCCCC2)CC1`: “inactive”; `C/C=C/C=C/COC(=O)C(C)C`: “inactive”. For the compound `OC[C@@H](O)[C@@H](O)CO`, the Potency result was “inactive”. Take `CCCCCCCCCCCCOC(=O)c1ccc(O)cc1`: the Potency entry is “inactive”. Next, `O=[N+]([O-])c1ccc(F)c(Cl)c1`: “inactive”; `CCCC[P+](C)(CCCC)CCCC`: “inactive”. As to `CC(C(=O)O)c1ccc2c(c1)[nH]c1ccc(Cl)cc12` (stereo not given), the Potency result was “inactive”. With `CN(C)Cc1ccccc1O` the entry was “inactive”; with `ClCCl`, “inactive”. With `C=C(C)c1cccc(C(=C)C)c1` the entry was “inactive”; with `CCN1C(=O)c2ccccc2C1Nc1ccc(OCCN2CCCCC2)cc1` (stereo not given), “inactive”. `CCCCOC(=O)CO`: the Potency result is “inactive”. Consider `O=C(O)Cc1ccccc1Nc1c(Cl)cccc1Cl`, for which the Potency result was “inactive”. With `NC[C@H]1O[C@H](O[C@H]2[C@H](O[C@@H]3O[C@H](CO)[C@@H](O)[C@H]3O)C(O)[C@H](N)C[C@@H]2N)[C@H](N)[C@@H](O)[C@@H]1O` (stereo not given in full) the entry was “inactive”; with `Sc1nc2ccccc2s1`, “inactive”.

For the compound `O=C(O)c1cc(=O)c2ccccc2o1`, the Potency entry is “inactive”. With `Nc1nc(-c2ccccc2)cs1` the entry was “inactive”. With `CC1=CCC(=C(C)C)CC1` the entry was “inactive”. As for `CCOC(=O)NNc1ccc(N(CC)CC(C)O)nn1` (stereo not given), the Potency entry was “inactive”.

Turning to `CN(C)Cc1cc(C(C)(C)C)c(O)c(C(C)(C)C)c1`, the Potency entry is “inactive”.

The values above are taken from PubChem BioAssay (Tox21).
